Results published in PubChem BioAssay (NCATS).
Records with an inconclusive call do not appear. Where a call stands in place of a potency, no number is given. Values without a mark were called inactive. Active and inactive are the calls of the source. The call rests on the fitted dose curve; in most records, active means well fitted inhibition curve with a large enough effect; inconclusive means small, poorly fitted or top-dose-only effect; inactive means no such curve, though single readings can be large or run the other way.

Key:
[1] = system: Zika virus NS2B-NS3 protease (unlinked complex); experiment: Primary screen GU Rhodamine qHTS for Zika virus inhibitors: Unlinked NS2B-NS3 protease assay (AID 1347159); further: nearly all actives have a fitted effect of over 60% in size
Procedure, shortened: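 Percent inhibition came from the 15-min rise in Rhodamine110 fluorescence (1.5 microM substrate, ~15% conversion), normalized to no-inhibitor and no-enzyme wells and Hill-fitted. Unlinked protease, 25 nM, pH 8.0 Tris buffer; compounds up to 114 microM, 15-min preincubation.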

[2] = system: Zika virus NS2B-NS3 protease (linked construct); experiment: Primary screen NINDS Rhodamine qHTS for Zika virus inhibitors (AID 1347160); further: nearly all actives have a fitted effect of over 55% in size
Procedure, shortened: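 Rhodamine110-peptide cleavage (1.5 µM substrate) by 25 nM linked NS2B-NS3 enzyme at pH 8.0 (Tris, Tween 20), after 15 min RT preincubation with compounds; 15-min fluorescence change normalized to controls and Hill-fitted.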
Potency means the concentration at half of the fitted maximal effect.

Row | Structure (SMILES) | Potency [1] | Potency [2] | activity change, negative = inhibition [1] | activity change, negative = inhibition [2]
1 | CC(=O)OC(C)(C)/C=C/C(=O)[C@](C)(O)[C@H]1C(O)C[C@@]2(C)[C@@H]3CC=C4[C@@H](C=C(O[C@@H]5O[C@H](CO)[C@@H](O)[C@H](O)[C@H]5O)C(=O)C4(C)C)[C@]3(C)C(=O)C[C@]12C (stereo partly drawn) | inactive | inactive |  | 
2 | COc1cc(N2CCOCC2)ccc1NC(=O)c1csc(-c2cccnc2)n1 | inactive | inactive |  | 
3 | CC(C)CCNc1ncccc1C(=O)N1CCN(Cc2ccccc2)CC1 | inactive | inactive |  | 
4 | Cc1cn(CCN2CCN(c3ccccc3-c3cc(C#N)cc(C(=O)NCCCN4CCCC4)c3)CC2)c2ccccc12 | inactive | inactive |  | 
5 | O=C(COc1ccc(C(=O)c2ccccc2)cc1)NC1CCN(Cc2ccccc2)CC1 | inactive | inactive |  | 
6 | COc1ccc2nc(-c3cc(OC)c(OC)c(OC)c3)cc(C(=O)NCC(=O)Nc3ccc(C(C)=O)cc3)c2c1 | inactive | inactive |  | 
7 | O=c1[nH]cnc2c([C@@H]3N[C@H](CO)[C@@H](O)[C@H]3O)c[nH]c12 | inactive | inactive |  | 
8 | CN(C)C(CCOc1cccc2ccccc12)c1ccccc1 (stereo not drawn) | inactive | inactive |  | 
9 | O=C(CCl)Nc1cccc(NC2=NS(=O)(=O)c3ccccc32)c1 | inactive | inactive |  | 
10 | Cc1[nH]c(/C=C2\C(=O)Nc3cc(-c4ccccc4)ccc32)c(C)c1CCC(=O)O | 1.78 µM (active) | 2.24 µM (active) |  | 
11 | COc1cc([C@H]2O[C@H](c3cc(OC)c4c(c3)OCO4)[C@H](C)[C@H]2C)cc(OC)c1OC | inactive | inactive |  | 
12 | NC(=O)c1ccccc1Nc1ccnc(Nc2cccc(O)c2)n1 | inactive | inactive |  | 
13 | CC(=O)OC(C)(C)/C=C/C(=O)C(C)(O)C1C(O)CC2(C)C3CC=C(C(C)(C)C(=O)O)C(CC(=O)O)C3(C)C(=O)CC12C (stereo not drawn) | inactive | inactive |  | 
14 | Cc1nc(-c2cn3c(n2)-c2ccc(-c4cnn(C(C)(C)C(N)=O)c4)cc2OCC3)n(C(C)C)n1 | inactive | inactive |  | 
15 | CCN(CC)C(=O)C(c1ccccc1)N1CCN(c2ccc(NC(=O)c3ccccc3-c3cccnc3)cc2F)CC1 (stereo not drawn) | inactive | inactive |  | 
16 | CC(C)NC(=O)COc1cccc(-c2nc(Nc3ccc4[nH]ncc4c3)c3ccccc3n2)c1 | inactive | inactive |  | 
17 | C[C@@H]1O[C@@H](O[C@H]2[C@H](OC(=O)[C@]34CCC(C)(C)C[C@H]3C3=CCC5[C@@]6(C)C[C@H](O)[C@H](O[C@@H]7O[C@H](C(=O)O)[C@@H](O)[C@H](O)[C@H]7O)[C@@](C)(CO)C6[C@H](O)C[C@@]5(C)[C@]3(C)C[C@H]4O)O[C@@H](CO)[C@@H]2O)[C@H](O)[C@H](O)[C@H]1O[C@@H]1OC[C@@H](O)[C@H](O[C@H]2OC[C@](O)(CO)[C@H]2O)[C@H]1O (stereo partly drawn) |  |  | 13.4% [at 19.1 µM] | -5.61% [at 10.7 µM]
18 | C[C@@H]1O[C@@H](O[C@H]2[C@H](OC(=O)[C@]34CCC(C)(C)C[C@H]3C3=CCC5[C@@]6(C)C[C@H](O)[C@H](O[C@@H]7O[C@H](CO)[C@@H](O)[C@H](O)[C@H]7O)[C@](CO)(C(=O)O)C6CC[C@@]5(C)[C@]3(C)C[C@H]4O)OC[C@H](O)[C@@H]2O)[C@H](O)[C@H](O)[C@H]1O[C@@H]1OC[C@@H](O)[C@H](O[C@@H]2OC[C@](O)(CO)[C@H]2O)[C@H]1O (stereo partly drawn) |  |  | 10.7% [at 19.1 µM] | 31.9% [at 10.7 µM]
19 | COc1ccccc1N1CCN(CC(C(=O)NC(C)(C)C)c2ccccc2)CC1 (stereo not drawn) | inactive | inactive |  | 
